According to the supplement of paper PMC11732987, “Enantioselective OTUD7B fragment discovery through chemoproteomics screening and high-throughput optimisation” (Communications Chemistry, 2025):

Columns and labels:
Assay in all cases: log2 ratio of Biotin-Ahx-Ub-VS probe labelling (fragment/DMSO); higher = less target engagement (more negative = stronger competition), active = hit call of the paper (q ≤ 0.05, log2 ratio ≤ -1)
Settings in all cases: compound concentration: 200 uM; treatment time: 3 h
USP34 = USP34 (UniProt Q70CQ2)
USP34, sequence (Q70CQ2 whole entry, the tested form may be a part): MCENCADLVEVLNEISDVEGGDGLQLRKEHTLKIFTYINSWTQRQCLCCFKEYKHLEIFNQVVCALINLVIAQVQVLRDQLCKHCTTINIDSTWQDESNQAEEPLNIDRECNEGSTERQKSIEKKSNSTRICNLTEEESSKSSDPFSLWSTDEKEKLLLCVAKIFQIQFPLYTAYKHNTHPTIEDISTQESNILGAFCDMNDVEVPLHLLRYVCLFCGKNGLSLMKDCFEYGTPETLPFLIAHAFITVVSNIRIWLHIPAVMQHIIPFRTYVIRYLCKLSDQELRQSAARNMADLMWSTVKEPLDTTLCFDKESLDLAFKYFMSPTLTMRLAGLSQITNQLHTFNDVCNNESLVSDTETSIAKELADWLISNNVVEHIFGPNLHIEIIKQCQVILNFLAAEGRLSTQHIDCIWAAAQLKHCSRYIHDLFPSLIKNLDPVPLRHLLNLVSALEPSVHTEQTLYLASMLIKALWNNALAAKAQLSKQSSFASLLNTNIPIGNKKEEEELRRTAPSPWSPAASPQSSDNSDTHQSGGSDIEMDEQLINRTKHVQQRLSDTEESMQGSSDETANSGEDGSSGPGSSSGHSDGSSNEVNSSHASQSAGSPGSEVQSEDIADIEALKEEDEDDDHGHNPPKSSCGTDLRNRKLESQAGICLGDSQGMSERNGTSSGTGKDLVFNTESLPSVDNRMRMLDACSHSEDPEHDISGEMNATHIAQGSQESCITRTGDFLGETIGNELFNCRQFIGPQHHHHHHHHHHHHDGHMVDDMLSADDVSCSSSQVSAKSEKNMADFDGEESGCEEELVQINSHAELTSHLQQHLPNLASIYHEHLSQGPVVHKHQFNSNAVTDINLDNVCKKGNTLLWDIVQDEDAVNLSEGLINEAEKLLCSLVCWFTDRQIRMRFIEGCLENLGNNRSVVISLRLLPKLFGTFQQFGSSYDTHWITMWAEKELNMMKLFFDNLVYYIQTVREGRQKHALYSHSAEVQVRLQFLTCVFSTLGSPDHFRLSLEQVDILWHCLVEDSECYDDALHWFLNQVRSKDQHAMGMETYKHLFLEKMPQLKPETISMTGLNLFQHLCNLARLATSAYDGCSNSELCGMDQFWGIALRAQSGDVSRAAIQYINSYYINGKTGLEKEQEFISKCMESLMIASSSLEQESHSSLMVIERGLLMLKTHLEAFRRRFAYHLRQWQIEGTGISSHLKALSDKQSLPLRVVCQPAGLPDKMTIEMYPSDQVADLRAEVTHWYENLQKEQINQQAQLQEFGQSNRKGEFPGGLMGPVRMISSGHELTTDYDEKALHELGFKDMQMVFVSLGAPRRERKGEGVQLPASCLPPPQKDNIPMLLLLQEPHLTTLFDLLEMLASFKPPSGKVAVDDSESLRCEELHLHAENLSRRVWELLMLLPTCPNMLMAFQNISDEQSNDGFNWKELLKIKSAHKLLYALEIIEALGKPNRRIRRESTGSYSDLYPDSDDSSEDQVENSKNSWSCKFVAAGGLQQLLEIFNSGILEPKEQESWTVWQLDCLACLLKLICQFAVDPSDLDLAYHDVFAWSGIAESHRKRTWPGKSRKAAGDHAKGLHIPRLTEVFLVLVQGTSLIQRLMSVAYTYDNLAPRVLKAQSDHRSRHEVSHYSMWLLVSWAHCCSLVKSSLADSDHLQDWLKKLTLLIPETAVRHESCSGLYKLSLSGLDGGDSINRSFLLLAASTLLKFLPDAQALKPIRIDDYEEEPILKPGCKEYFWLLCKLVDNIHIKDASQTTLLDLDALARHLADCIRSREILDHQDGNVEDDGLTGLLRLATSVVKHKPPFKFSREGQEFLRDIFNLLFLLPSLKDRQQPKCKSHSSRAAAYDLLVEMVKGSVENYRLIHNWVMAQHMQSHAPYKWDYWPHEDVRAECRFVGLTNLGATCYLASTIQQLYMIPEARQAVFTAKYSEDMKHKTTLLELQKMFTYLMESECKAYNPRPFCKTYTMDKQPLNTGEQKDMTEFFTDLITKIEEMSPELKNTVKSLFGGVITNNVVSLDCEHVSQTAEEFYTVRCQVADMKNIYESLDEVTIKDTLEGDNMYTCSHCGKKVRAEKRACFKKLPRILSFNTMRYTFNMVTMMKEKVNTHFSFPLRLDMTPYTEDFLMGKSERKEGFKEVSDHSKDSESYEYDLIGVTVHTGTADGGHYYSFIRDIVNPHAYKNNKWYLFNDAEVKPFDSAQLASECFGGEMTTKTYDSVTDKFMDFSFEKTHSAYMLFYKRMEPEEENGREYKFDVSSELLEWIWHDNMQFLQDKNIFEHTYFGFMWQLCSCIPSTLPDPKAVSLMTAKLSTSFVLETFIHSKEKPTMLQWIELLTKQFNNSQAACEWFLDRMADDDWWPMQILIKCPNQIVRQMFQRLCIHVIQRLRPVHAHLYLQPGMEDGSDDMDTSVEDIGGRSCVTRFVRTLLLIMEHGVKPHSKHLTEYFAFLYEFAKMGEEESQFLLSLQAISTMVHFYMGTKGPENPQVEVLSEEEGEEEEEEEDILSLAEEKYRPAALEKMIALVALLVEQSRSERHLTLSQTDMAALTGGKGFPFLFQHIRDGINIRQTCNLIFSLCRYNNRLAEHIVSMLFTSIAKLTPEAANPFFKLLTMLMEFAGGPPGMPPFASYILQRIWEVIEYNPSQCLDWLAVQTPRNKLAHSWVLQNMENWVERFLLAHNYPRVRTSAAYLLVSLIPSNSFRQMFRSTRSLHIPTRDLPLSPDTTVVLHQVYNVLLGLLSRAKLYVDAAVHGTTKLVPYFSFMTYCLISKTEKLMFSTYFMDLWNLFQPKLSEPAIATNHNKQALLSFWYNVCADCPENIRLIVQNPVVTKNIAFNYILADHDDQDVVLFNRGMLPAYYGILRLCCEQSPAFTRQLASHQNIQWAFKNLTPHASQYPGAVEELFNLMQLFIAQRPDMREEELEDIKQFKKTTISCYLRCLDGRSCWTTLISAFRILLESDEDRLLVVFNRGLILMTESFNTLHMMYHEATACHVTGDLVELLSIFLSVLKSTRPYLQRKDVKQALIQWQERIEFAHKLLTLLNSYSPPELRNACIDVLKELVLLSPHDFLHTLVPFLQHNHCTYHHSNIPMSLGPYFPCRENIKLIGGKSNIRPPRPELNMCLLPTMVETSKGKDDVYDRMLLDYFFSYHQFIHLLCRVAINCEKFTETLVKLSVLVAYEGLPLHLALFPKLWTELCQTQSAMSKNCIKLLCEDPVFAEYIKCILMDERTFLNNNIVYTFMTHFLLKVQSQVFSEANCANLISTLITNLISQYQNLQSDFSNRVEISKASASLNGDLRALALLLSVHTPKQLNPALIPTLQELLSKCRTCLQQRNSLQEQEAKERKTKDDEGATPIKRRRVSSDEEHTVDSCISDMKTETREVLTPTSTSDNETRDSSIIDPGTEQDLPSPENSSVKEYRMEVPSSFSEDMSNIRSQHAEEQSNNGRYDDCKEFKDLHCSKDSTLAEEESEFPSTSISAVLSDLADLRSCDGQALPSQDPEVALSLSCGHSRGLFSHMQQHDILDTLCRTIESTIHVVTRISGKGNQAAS
Summary of the method: (§1)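 HEK293T lysate, 495 µg per sample in Tris/CHAPS/IGEPAL buffer with protease inhibitors, was treated in triplicate with fragment at 200 µM or vehicle for 3 h and then with Biotin-Ahx-Ub-VS at 0.5 µM final for 1 h. Labelled DUBs were NeutrAvidin-enriched, digested with LysC and trypsin, and run by diaPASEF LC-MS/MS. Spectronaut label-free quantities were global-median-normalised, and values are average log2 fragment/vehicle ratios by unpaired t-test on proteins with ≥2 unique peptides.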

USP36 = target: T1, USP36 (UniProt Q9P275)
T1 sequence (whole entry): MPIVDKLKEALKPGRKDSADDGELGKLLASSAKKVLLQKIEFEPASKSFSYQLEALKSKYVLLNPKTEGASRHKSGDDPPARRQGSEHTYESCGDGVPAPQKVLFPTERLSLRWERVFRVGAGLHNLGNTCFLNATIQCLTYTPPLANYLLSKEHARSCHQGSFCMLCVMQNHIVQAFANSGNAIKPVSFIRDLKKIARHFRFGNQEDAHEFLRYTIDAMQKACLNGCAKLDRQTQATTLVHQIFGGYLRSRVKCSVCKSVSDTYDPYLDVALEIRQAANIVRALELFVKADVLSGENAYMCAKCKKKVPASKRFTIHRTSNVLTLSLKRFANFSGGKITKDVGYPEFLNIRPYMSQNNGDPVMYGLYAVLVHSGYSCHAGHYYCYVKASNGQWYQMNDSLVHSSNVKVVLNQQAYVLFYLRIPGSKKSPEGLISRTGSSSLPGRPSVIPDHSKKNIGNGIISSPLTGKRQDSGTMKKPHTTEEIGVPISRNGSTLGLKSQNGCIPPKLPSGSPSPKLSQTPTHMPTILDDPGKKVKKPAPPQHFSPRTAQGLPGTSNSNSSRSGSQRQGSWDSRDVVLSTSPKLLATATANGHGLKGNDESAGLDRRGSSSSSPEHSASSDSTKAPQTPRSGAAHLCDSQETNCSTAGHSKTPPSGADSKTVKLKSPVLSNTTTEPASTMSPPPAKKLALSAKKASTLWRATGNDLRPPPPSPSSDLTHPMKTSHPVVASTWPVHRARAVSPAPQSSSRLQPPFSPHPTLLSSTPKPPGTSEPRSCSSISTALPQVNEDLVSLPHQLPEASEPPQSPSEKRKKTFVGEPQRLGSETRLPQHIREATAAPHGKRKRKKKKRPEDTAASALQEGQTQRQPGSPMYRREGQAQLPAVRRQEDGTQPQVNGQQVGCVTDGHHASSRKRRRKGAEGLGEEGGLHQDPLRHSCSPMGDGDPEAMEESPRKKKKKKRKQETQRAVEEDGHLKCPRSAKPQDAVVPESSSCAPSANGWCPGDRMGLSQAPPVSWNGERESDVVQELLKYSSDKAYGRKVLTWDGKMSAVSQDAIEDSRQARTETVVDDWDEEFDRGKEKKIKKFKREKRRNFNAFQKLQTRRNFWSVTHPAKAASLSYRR
Summary of the method: as §1

USP38 = target: T2, USP38 (UniProt Q8NB14)
T2 sequence (whole entry): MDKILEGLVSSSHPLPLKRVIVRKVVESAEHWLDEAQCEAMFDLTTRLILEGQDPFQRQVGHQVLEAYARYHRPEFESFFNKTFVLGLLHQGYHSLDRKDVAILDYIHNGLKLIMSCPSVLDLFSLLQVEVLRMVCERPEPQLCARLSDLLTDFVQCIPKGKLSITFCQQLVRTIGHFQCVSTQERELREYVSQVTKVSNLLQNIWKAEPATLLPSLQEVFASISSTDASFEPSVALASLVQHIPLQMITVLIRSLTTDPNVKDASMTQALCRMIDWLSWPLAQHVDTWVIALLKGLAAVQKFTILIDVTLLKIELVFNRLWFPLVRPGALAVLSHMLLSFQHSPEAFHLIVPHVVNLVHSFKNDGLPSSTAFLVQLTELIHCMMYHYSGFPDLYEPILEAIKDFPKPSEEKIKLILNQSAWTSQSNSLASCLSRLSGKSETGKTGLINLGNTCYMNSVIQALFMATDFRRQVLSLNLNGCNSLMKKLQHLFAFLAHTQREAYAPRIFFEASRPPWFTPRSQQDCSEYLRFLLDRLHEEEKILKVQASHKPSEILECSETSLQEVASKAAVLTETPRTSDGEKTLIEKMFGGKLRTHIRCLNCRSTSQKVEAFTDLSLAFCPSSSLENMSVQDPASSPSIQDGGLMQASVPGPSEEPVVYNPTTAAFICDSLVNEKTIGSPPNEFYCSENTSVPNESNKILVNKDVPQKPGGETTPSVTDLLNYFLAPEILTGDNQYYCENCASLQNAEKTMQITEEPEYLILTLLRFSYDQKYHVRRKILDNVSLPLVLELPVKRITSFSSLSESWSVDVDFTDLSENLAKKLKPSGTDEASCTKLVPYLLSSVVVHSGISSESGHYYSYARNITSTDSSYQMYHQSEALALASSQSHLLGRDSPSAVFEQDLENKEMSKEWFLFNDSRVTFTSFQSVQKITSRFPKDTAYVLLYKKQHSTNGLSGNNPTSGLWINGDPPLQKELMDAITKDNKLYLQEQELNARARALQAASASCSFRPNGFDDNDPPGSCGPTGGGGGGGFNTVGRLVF
Summary of the method: as §1

USP39 = target: T3, USP39 (UniProt Q53GS9)
T3 sequence (whole entry): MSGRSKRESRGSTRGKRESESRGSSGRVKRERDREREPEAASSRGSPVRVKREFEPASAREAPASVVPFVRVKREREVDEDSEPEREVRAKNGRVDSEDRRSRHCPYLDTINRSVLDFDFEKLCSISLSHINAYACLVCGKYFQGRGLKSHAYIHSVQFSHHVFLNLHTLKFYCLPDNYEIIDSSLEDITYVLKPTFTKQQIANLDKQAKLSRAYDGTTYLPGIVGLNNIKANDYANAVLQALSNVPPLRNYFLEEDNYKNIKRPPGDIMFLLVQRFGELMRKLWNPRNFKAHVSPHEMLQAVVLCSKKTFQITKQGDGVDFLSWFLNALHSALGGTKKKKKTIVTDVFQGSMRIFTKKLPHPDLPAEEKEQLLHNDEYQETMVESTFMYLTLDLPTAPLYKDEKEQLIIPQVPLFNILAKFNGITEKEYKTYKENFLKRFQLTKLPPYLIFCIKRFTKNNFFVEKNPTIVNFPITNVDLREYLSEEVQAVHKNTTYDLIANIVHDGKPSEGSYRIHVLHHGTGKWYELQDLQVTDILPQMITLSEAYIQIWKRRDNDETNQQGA
Summary of the method: as §1

USP4 = target: T4, USP4 (UniProt Q13107)
T4 sequence (whole entry): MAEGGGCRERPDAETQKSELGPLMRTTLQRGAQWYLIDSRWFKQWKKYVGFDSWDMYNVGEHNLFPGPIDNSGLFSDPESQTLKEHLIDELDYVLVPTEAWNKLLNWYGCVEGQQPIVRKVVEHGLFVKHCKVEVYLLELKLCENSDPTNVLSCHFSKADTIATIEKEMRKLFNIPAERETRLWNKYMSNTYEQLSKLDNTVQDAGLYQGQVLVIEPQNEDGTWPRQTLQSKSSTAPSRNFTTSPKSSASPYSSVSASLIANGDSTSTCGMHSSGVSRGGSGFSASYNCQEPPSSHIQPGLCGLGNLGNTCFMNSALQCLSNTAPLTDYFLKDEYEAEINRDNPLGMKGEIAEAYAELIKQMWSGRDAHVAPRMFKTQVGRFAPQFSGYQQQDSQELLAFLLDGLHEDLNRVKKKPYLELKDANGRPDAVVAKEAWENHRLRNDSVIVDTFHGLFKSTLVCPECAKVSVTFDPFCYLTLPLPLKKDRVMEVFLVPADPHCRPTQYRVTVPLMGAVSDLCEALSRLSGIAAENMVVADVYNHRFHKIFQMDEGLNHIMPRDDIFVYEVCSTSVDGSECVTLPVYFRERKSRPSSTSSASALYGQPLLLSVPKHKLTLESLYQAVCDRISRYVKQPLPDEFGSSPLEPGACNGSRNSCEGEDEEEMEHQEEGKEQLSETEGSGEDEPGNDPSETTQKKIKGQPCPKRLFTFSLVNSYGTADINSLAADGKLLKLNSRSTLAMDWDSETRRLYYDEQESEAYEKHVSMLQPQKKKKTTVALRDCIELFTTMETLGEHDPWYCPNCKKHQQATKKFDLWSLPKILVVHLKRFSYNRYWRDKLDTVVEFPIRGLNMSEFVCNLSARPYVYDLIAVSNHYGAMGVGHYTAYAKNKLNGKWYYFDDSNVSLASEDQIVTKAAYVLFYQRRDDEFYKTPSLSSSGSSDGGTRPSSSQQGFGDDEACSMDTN
Summary of the method: as §1

Measured: log2 ratio of Biotin-Ahx-Ub-VS probe labelling

Cc1cccc(C(CNC(=O)CCl)N2CCOCC2)c1.Cl (stereo not given)
inactive: USP34 -0.0673 | USP36 0.0549 | USP38 -0.0229 | USP39 -0.116 | USP4 -0.165
